The first assay deals with Epidermal growth factor receptor (Homo sapiens) (UniProt P00533). In words: EGFR binders on small-molecule microarrays, primary screen, biochemical, small-molecule microarray, 635 nm fluorescence (AID 1104).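 Note: score merges 667 nm emission intensity with spot signal to noise over triplicate slides.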 The following applies: EGFR binding, higher = more signal.
Epidermal growth factor receptor (Homo sapiens), sequence (P00533 whole entry, looked up): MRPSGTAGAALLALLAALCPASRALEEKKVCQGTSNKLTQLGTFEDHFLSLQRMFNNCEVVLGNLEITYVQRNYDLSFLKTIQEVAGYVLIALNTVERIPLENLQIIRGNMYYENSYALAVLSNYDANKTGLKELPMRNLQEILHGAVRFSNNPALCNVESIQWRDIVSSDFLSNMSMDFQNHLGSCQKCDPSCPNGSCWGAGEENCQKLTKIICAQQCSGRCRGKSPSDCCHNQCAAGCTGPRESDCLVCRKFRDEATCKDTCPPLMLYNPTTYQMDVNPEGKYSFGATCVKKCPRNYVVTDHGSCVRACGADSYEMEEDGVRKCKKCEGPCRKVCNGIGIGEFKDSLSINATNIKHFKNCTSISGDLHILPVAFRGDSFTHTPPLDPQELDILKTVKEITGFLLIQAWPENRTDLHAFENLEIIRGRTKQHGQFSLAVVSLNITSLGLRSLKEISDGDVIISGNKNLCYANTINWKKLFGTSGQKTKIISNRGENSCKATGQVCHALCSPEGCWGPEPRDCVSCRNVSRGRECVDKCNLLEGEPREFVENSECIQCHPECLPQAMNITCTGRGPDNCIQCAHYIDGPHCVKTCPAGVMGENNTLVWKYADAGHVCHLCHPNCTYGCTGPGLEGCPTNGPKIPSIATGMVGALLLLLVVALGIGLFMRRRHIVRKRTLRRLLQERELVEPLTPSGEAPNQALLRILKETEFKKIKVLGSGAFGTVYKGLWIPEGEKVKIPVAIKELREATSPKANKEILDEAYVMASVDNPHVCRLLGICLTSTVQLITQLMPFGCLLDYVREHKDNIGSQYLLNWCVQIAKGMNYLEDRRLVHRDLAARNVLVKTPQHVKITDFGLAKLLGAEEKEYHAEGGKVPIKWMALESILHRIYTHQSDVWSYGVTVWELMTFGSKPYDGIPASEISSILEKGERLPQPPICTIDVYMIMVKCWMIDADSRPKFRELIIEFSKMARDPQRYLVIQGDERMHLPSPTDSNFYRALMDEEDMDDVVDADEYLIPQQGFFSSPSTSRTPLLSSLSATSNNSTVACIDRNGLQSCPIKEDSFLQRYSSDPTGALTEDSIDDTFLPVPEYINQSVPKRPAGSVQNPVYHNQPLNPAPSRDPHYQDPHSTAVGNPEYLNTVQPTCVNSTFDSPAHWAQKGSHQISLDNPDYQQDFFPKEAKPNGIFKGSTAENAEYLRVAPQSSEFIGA
In the case of `CC(C)C(CO)N1C(=O)[C@@H]2[C@H]3C(=O)OCC=C[C@H]3OC23C=CCN(Cn2nnc4ccccc42)C(=O)[C@@H]13` (some centres undefined), the composite z-score was -0.851.
On the same count and under the same terms, under `O=C1C2C=CC(C(O)c3ccc(Br)cc3)N(Nc3ccccc3)C2C(=O)N1c1ccccc1` (centres undefined) stands 0.181.
With `CN(C)CCCCNC(=O)[C@H]1C[C@H]2C(=O)N[C@@H](CCCC[N+](C)(C)C)C(=O)N2[C@H]1c1cccc(OCCO)c1`, the composite z-score was determined as 0.126.
The same measure, in the same setting: under `O=C1C2C=CC(C(O)c3ccccn3)N(Nc3ccccc3)C2C(=O)N1c1ccccc1` (centres undefined) stands -0.441; under `COC(=O)[C@@]1(Cc2ccc(OC)cc2)[C@H]2c3cc(C(=O)N(C)C)n(CCF)c3C[C@H]2CN1C(=O)c1ccccc1`, 0.185.
`COC(=O)[C@@]1(Cc2ccccc2N=[N+]=[N-])N=C(c2ccc(OCCCO)cc2)O[C@H]1c1ccccc1` displayed a composite z-score of -0.285.
On the same count and under the same terms, under `C=CCC(OC(C)=O)[C@@H]1[C@@H](N(Cc2cccc3ccccc23)C(=O)c2ccc(C)cc2)c2cc(OCCCO)ccc2N1C(=O)c1ccc2ccccc2c1` (some centres undefined) stands 0.286; under `O=C(NCc1ccccc1)[C@]1(Cc2ccccc2)N=C(c2ccc(OCCCO)cc2)O[C@@H]1c1ccccc1`, 0.178; under `O=C1O[C@@H](c2ccccc2)[C@@H](c2ccccc2)N2[C@@H](c3ccc(O)cc3)[C@]3(C(=O)Nc4ccc(C#CC5(O)CCCCCC5)cc43)[C@@H](C(=O)N3CCN(c4ncccn4)CC3)[C@H]12`, -0.0042.
`COCC(=C=CC[C@@H](O)c1ccccc1OCCO)C[C@@H](O)c1ccccn1` gave a composite z-score of -0.0982.
Still for that read-out and setting: under `C#CCNS(=O)(=O)N(C)C` stands 0.469; under `C=CCC(OC(C)=O)[C@@H]1[C@@H](N(Cc2ccc(-c3cccc(C(F)(F)F)c3)o2)C(=O)c2cccc3ccccc23)c2cc(OCCCO)ccc2N1C(=O)c1ccc(-c2ccccc2)cc1` (some centres undefined), 0.181; under `COCCOC(=O)N1C(=O)[C@@]2(c3cc(C#CCC(C(=O)OC)C(=O)OC)ccc31)[C@H](c1ccc(OCCO)cc1)N1[C@H](c3ccccc3)[C@H](c3ccccc3)OC(=O)[C@H]1[C@@H]2C(N)=O`, 0.603.
`CCCC[C@H]1OB(O)C[C@H]2C1=C(COc1ccccc1)Cn1c(=O)n(-c3ccccc3)c(=O)n12` returned a composite z-score of 0.283.

For the next assay, the target named is Follistatin-related protein 3 (Homo sapiens) (UniProt O95633). In words: FSTL3 binders on small-molecule microarrays, primary screen, biochemical, small-molecule microarray, 635 nm fluorescence (AID 1105).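 Note: score merges emission near 667 nm and signal to noise per printed spot across three slides.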 The settings on record: FSTL3 binding, higher = more signal.
Follistatin-related protein 3 (Homo sapiens), sequence (O95633 whole entry, looked up): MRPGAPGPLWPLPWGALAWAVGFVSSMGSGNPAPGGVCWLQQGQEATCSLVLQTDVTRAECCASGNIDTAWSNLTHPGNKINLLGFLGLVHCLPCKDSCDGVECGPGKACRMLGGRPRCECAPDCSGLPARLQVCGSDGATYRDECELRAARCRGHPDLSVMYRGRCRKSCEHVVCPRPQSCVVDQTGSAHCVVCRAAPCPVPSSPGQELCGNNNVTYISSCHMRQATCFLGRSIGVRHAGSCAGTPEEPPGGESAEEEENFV
Compound `COC(=O)[C@@]1(Cc2ccccc2)[C@H]2c3cc(C(=O)N4CCCC4)n(Cc4ccccc4)c3C[C@H]2CN1C(=O)c1ccccc1` gave a composite z-score of 0.96.
Same read-out and setting: under `CC(C)C[C@@H]1NC(=O)[C@@]23C(=O)N[C@@H](Cc4ccccc4)C2[C@H](C)[C@@]2(C)O[C@H]2C3/C=C/C/C=C\CNC(=O)[C@@H]2CCCN2C1=O` (some centres undefined) stands 0.361; under `COC(=O)[C@@]1(Cc2ccc(OC)cc2)[C@H]2c3cc(C(=O)N4CCCC4)n(CCF)c3C[C@H]2CN1C(=O)c1ccccc1`, 0.942.
On the same count and under the same terms, under `C=C(/C(=C/C[C@@H](OC(=O)c1ccncc1)c1cccc(OCCO)c1)c1cc(C(=O)OC)ccc1OC)C(C)C` stands 0.59; under `O=C(CS)NCCCCCNC(=O)[C@@H]1C[C@@H]2C(=O)N3CCC[C@H]3C(=O)N2[C@@H]1c1ccc(O)cc1`, 0.0144.
Still for that read-out and setting: under `COc1cccc(C)c1NC(=O)O[C@H]1[C@H](OC(=O)Nc2ccccc2)[C@H](OC(=O)Nc2ccccc2)[C@@H](OC)O[C@@H]1CO` stands 0.367; under `COc1ccc(C#Cc2ccc3c(c2)[C@]2(C(=O)N3)[C@H](C(=O)O)[C@H]3C(=O)O[C@H](c4ccccc4)[C@H](c4ccccc4)N3[C@@H]2c2ccc(OCCO)cc2)cc1`, 0.486.
As to `COc1cc2c(cc1OC)CN(C(=O)[C@@H]1[C@H]3C(=O)O[C@H](c4ccccc4)[C@H](c4ccccc4)N3[C@H](c3ccc(O)cc3)[C@@]13C(=O)Nc1ccc(C#CCNC(N)=O)cc13)CC2`, the composite z-score worked out at 0.694.
On the same count and under the same terms, under `COc1ccc([Si](C)(C)[C@@H]2[C@@H](CCO)O[C@]3(C(=O)N(Cc4cccc(N5C(=O)COc6ccccc65)c4)c4ccccc43)[C@H]2C)cc1` stands -0.225; under `Cc1ccc(-c2cccc(=O)o2)cc1`, 0.483.
On the same count and under the same terms, under `COC(=O)c1ccc(OC)c(/C=C\CC(CCc2ccccc2)OC(C)=O)c1` (centres undefined) stands 0.21; under `C=C(C(=O)CC[C@H](OC(=O)c1cccnc1)c1ccc(OCCO)cc1)C(C)C`, 0.721.
Same read-out and setting: under `CCCC=C(CCC)[C@@H](NS(=O)(=O)c1cccc2cccnc12)c1ccc(C(=O)OC)cc1` stands 1.24.
Turning to `CC(C)CCC[C@@H](C)[C@H]1CC[C@@]2(C)C3=C(CC[C@]12C)[C@@]1(C)CC[C@H](OC(=O)c2ccc(N)cc2)C(C)(C)C1CC3` (some centres undefined), the composite z-score stood at 0.587.
The same measure, in the same setting: under `C[C@H]1ON(c2ccccc2)[C@@H](c2ccccc2)[C@@H]1C(=O)N1C(=O)OC[C@@H]1c1ccccc1` stands 0.699.

Values taken from PubChem BioAssay.
